# Pf growth 96h: P. falciparum growth inhibition at 96 hours; AID 504834; P. falciparum luciferase reporter growth, 96 h; Potency, µM (top dose mostly 28.7 µM), inactives show at the top dose activity change, negative = inhibition, actives largely listed as inhibitors; actives 6.9% (n = 320,000); note: % is set by controls: 0 for no effect and ±100 for the full control effect
#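 P. falciparum expressing integrated firefly luciferase grown in erythrocytes (2% hematocrit, 0.05% parasitemia final) with compounds for 96 hours at 37 C, 5% CO2. Growth inhibition read as loss of luminescence after adding luciferase detection reagent.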
# SARS PLpro yeast: blocks SARS-CoV papain-like protease in a yeast assay | S. cerevisiae expressing SARS-CoV PLpro, growth rescue | Potency, µM (highest dose often 32.9 µM), for the others: top-dose activity, positive = growth rescue, hits mostly activators | actives 0.19% (n = 330,000) | AID 485353; calls by dose curve; note: 0% is about no effect; nearly all actives have a fitted effect of over 55% in size
# Pf growth 48h: inhibits P. falciparum growth in the first generation, 48 h | actives 5.9% (n = 310,000) | P. falciparum luciferase growth in erythrocytes, 48 h | AID 504832 | Potency, µM (series often up to 28.7 µM), for the others: at the top dose activity change, negative = inhibition, hits mostly inhibitors; note: % is set by controls: 0 for no effect and ±100 for the full control effect
#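 Compounds are pin-transferred into medium, infected erythrocytes (2% hematocrit, 0.1% parasitemia final) are added, and plates sit one parasite generation at 37 C in 5% CO2. Detection reagent is then added and luminescence measured.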
# AMA1 RON2 block: disrupts binding of P. falciparum AMA1 to RON2. actives 0.2% (n = 360,000). AlphaScreen AMA1-biotinylated RON2 peptide binding. Potency, µM (top dose mostly 58.2 µM), for inactives: top-dose activity change, negative = inhibition, hits mostly inhibitors. AID 720542;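 note: 0% = vehicle wells and -100% = peptide control; nearly all actives have a fitted effect of over 45% in size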
#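 AMA1 (3D7) with his tag at 25 nM final met compounds first, then biotinylated RON2 peptide at 25 nM; detection used donor plus acceptor beads, 10 µg/mL apiece, read by AlphaScreen after 30 min at room temperature.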
# * hit, by the source's call; ? = inconclusive; / = not tested or not shown; [ ] = another dose, or the depositor's remark. This is a sample that favours compounds with a hit; in the whole collection about 9.4% have one here. Unless noted, calls come from the whole dose curve; as a rule, active = well fitted curve in the direction sought with a large enough effect; inconclusive = small, poorly fitted or top-dose-only effect, or another doubt; inactive = no such curve, though single readings can be large; an effect the other way counts as inactive or inconclusive. Potency is the fitted concentration of half-maximal effect.
SMILES,Pf growth 96h,SARS PLpro yeast,Pf growth 48h,AMA1 RON2 block
CC1=C(C(=O)OCC2CCCO2)C(c2ccc(C)o2)C2=C(CC(c3ccc(F)cc3)CC2=O)N1 (stereo not drawn),8%,-4%,?,-2%
O=C(Nc1cc(Cl)cc(Cl)c1)C1CCC(=O)N1Cc1ccccc1Cl (stereo not drawn),?,-13%,9.3µM*,-14%
Cc1nnc(NC(=O)c2cccc(S(=O)(=O)N3CCc4ccccc43)c2)s1,/,8%,-12%,11%
COc1ccc(N2CCN(CCC(O)c3ccc4ccccc4c3)CC2)cc1 (stereo not drawn),-14%,1%,3.3µM*,-27%
CC(Sc1nnc(-c2ccccc2)c(-c2ccccc2)n1)C(=O)NCC1CCCO1 (stereo not drawn),/,-1%,/,17%
COc1cc(NC(=O)COc2ccccc2)ccc1NC(=O)c1ccco1,-14%,-9%,15%,8%
CC(C)(C)C(=O)NC(=S)Nc1ccc(Cl)c(C(=O)O)c1,-15%[5.75 µM],0%,21%[5.75 µM],-1%
Cc1c(C(=O)N2CCN(C)CC2)oc2c1C(=O)CC(C)(C)C2,?,-1%,14%,-7%
CCN(c1ccccc1)S(=O)(=O)c1ccc(N2CCN(c3ccccc3O)CC2)nc1,9.3µM*,4%,6.6µM*,-1%
Cc1ccc(NC(=O)C2CCN(C(=O)c3ccco3)CC2)cc1,-9%,0%,5%,-4%
Cc1cccc([C@@H]2[C@@H]3C(=O)N(Cc4ccccc4)C(=O)[C@@H]3[C@]3(CC(C)C)C(=O)N(c4cccc(F)c4)C(=O)N23)c1,?,4%,9.3µM*,-9%
COc1ccc(/C=N/NC(=O)c2ccncc2)cc1CN1CCN(c2ccc(F)cc2)CC1,3.7µM*,2%,-2%,-20%
Cc1ccc(S(=O)(=O)NCCC(=O)N2CCC(C(N)=O)CC2)cc1C,-6%,-9%,-15%,18%
O=C1C2C3C=CC(C3)C2C(=O)N1c1cccc2cccnc12 (stereo not drawn),5.9µM*,-1%,0%,-1%
CCCOc1ccccc1/C=N/Nc1ccnc(=O)[nH]1,-25%,0%,?,9%
CCN1CCCC1CN(Cc1cc2ccc(C)cc2[nH]c1=O)C(=S)Nc1cccc(OC)c1 (stereo not drawn),15%,0%,10µM*,-10%[11.6 µM]
Cc1cccc(CCNCc2cc3ccc(C)cc3[nH]c2=O)c1,-17%,3%,-9%,24%
CCCCc1cc2c(cc1NC(=O)CN1CCCCC1)OCCO2,-6%,-2%,0%,-12%
COc1cc(C2OC(=O)c3ccccc3S2)cc(OC)c1OC (stereo not drawn),7%,-1%,10%,-7%
CCOc1ccc(-n2nc(C(=O)NCCOC)c3ccccc3c2=O)cc1,?,2%,-19%,9%
Cc1ccccc1N1CCN(C(=S)c2ccc(-c3cccc([N+](=O)[O-])c3)o2)CC1,?,0%,10µM*,-29%
CC(C)(C)N(NC(=O)c1ccccc1)C(=O)c1cccc(C(=O)N(NC(=O)c2ccccc2)C(C)(C)C)c1,?,5%,?,-19%
Cc1ccc(-c2cc3c(nn2)-c2ccccc2C3=O)cc1,0.37µM*,-4%,0.52µM*,-11%
CN(C)S(=O)(=O)c1ccc(Cl)c(-c2nnc3n2CCCCC3)c1,-1%,-1%,0%,1%
Cc1ccc(C)c(S(=O)(=O)N2CCN(C(=O)CCc3nc4ccccc4c(=O)[nH]3)CC2)c1,10µM*,-10%,?,-3%
SMILES,Pf growth 96h,SARS PLpro yeast,Pf growth 48h,AMA1 RON2 block
CC(=O)c1c(C)[nH]c(C(=O)Nc2ccc(Cl)cc2)c1C,-20%,1%,?,5%
O=c1[nH]c(CSc2nnc(-c3ccncc3)n2Cc2ccco2)nc2ccccc12,-4%,1%,5%,15%
CCC1(C)Cc2c(sc3nc(SCC(=O)c4ccccc4)[nH]c(=O)c23)CO1 (stereo not drawn),2%,0%,-10%,35%
COC(=O)[C@@]1(Cc2ccc(OC)cc2)[C@@H]2C(=CC(=O)[C@H]2CC(=O)C(=O)N(C)C)CN1C(=O)c1ccccc1,9.3µM*,3%,15µM*,-1%
COc1cccc(C(=O)Nc2nc3ccccc3s2)c1,15µM*,-5%,323%,-4%
O=C(OCc1ccc([N+](=O)[O-])cc1)c1cc(S(=O)(=O)N2CCCCC2)ccc1N1CCOCC1,10µM*,3%,?,0%
COc1ccc(-c2cc(=O)c3ccccc3[nH]2)cc1,?,-11%,?,-5%
CCCCn1c(-c2cccnc2)nc2cc3[nH]c(=O)c(C(C)C)nc3cc21,10µM*,17%,?,26%
O=C(/C=C/c1ccc2c(c1)OCO2)c1ccco1,6.6µM*,-56%,34%,-23%
CCc1cc(C(=O)OC)c(NC(=O)CN2CCN(C(=O)c3ccco3)CC2)s1,?,1%,1.7µM*,6%
Cc1cc([N+](=O)[O-])nn1CCCC(=O)O,?,-4%,27%,-3%
Cc1ccc(-c2cc(-c3ccccc3)cc(-c3ccccc3)[n+]2-c2ccccc2C(=O)O)cc1,2.9µM*,0%,10µM*,-9%
COCCCNC(=S)N/N=C/c1ccc(O)cc1O,-4%,-3%,30%,4%
OCCCc1nc2ccccc2n1Cc1ccccc1,?,0%,-8%,-1%
COc1cccc(C(=O)Nc2cc3c(cc2N2CCOCC2)n(C)c(=O)n3C)c1,?,4%,-7%,5%
COc1ccccc1CN(Cc1ccco1)S(=O)(=O)c1ccc(-n2cnnn2)c(OC)c1,?,0%,13µM*,-1%
Cn1c(=O)c(NCCO)c2c3c(cccc31)C(=O)c1ccccc1-2,-8%,-2%,23%,-23%
CCC(=O)N1CCc2cc(Br)cc(S(=O)(=O)N3CCCCC3CC)c21 (stereo not drawn),?,3%,1µM*,-1%
CCCCCCCn1c(=N)n(CC(=O)c2ccco2)c2ccccc21,12µM*,0%,/,-5%
CC1CCN(CCOc2ccccc2-c2ccccc2)CC1,?,8%,1%,-1%
C=CCNC(=S)NNC(=O)CCC(O)COCCC(C)C (stereo not drawn),99%,1%,19%,98%
CCOC(=O)c1nn(-c2ccc(OC)cc2)c(=O)c2c(N)scc12,3%,-3%,?,-3%
C/C(=N\Nc1nc(N2CCCCC2)nc(N2CCOCC2)n1)c1ccccc1O,-2%,-1%,12µM*,22%
O=C(O)c1ccc2c(c1)[C@@H]1C=CC[C@@H]1[C@H](c1ccccn1)N2,/,/,/,13µM*
CCOc1ccc(OCC)c(NC(=O)CN2CCN(c3cccc(C)c3)C(C)C2)c1 (stereo not drawn),?,2%,13µM*,-9%
SMILES,Pf growth 96h,SARS PLpro yeast,Pf growth 48h,AMA1 RON2 block
CC(=O)n1c(-c2ccccc2)c(CO)c2ccccc21,?,-17%,31%,-1%
CCOc1cccc(CNCCNC(=O)c2nonc2N)c1,-1%,-6%,-2%,-7%
COCCN1C=C(C(=O)OC)C(c2ccccc2Cl)C(C(=O)OC)=C1,-13%,-7%,?,0%
Cc1ccc(C(=O)N/N=C/c2ccc([N+](=O)[O-])s2)cc1,24%,-11%,?,-24%
O=C(C[n+]1ccc(/C=N/O)cc1)NC1CCCCC1,-38%,-4%,10µM*,-7%
COc1ccc(CCN(C(=O)C(F)(F)F)C(C(=O)NC2CCCCC2)c2ccc(C)s2)cc1 (stereo not drawn),8.3µM*,-5%,?,-3%
COc1ccc(OC)c(S(=O)(=O)Nc2c(C)n(C)n(-c3ccccc3)c2=O)c1,15µM*,6%,-7%,9%
